# Source: PubChem BioAssay
# Test: probe aLefty2 binding to arrayed compounds – biochemical, biotinylated probe, 635/667 nm fluorescence, primary screen (AID 1094);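 note: score merges spot fluorescence near 667 nm with spot signal-to-noise ratio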
# Conditions: small-molecule microarray, higher = more signal
row,SMILES,composite z-score
1,COc1ccc(COC(=O)NN=C2C[C@@H](O)[C@@H](O)[C@@H]3[C@@H]4C(=O)N(C[C@@H]5CCCO5)C(=O)[C@@H]4CC[C@H]23)cc1,0.258
2,CCOC(=O)[C@H](Cc1ccccc1)NC(=O)CCC1CC(OC(=O)NCCc2ccc(F)cc2)CC2(CCCC(COC(=O)NCCC(C)C)O2)O1 (stereo not given in full),-0.145
3,COC(=O)CC=C[C@@H](C)[C@@H](C=NOC[C@@H](O)[C@H]1O[C@@H]2OC(C)(C)O[C@@H]2[C@H]1O)OC,-0.183
4,C[C@]12CCC3c4ccc(OCC5CO5)cc4CCC3C1CC[C@@H]2O (stereo not given in full),0.124
5,CCOC(=O)CCN1C(=O)[C@H]2[C@H]3[C@H](O)[C@H](O)CC(=NO[C@@H]4O[C@H](CO)[C@@H](O)[C@H](O)[C@H]4O)[C@@H]3CC[C@H]2C1=O,-0.0598
6,CC(CCN1CCCCc2nc(C)c(C)cc21)=NO[C@H](C)c1cn([C@@H]2COC[C@H]2O)nn1,0.0636
7,COc1ccc(COC(=O)NN=C2C[C@@H](O)[C@@H](O)[C@@H]3[C@@H]4C(=O)N(c5cccc(Oc6ccccc6)c5)C(=O)[C@@H]4CC[C@H]23)cc1,0.297
8,CC=CC1=C(CO)[C@H](O)[C@H]2O[C@H]2[C@@H]1O,-0.221
9,CC1(C)O[C@H]2OC([C@H](O)CON3C(=O)c4ccccc4C3=O)[C@H](O)[C@H]2O1 (stereo not given in full),-0.0561
10,CCOC(=O)NN=C1C[C@@H](O)[C@@H](O)[C@@H]2[C@@H]3C(=O)N(CC)C(=O)[C@@H]3CC[C@H]12,-0.25
11,CC(=O)OC[C@H]1O[C@@H](ON=C(C)CCC(=O)OC[C@H]2O[C@H](C#Cc3ccccc3)C=C[C@@H]2Oc2ccc(C)cc2)[C@H](OC(C)=O)[C@@H](OC(C)=O)[C@@H]1OC(C)=O,-0.122
12,Cc1cc2c(nc1C)CCCCN2CC(O)CN1CCCc2nc(-c3ccc(Br)cc3)ccc21 (stereo not given),-0.0083
13,CCOC(=O)CCN1C(=O)[C@H]2[C@H]3[C@H](O)[C@H](O)CC(=NOCC=C(C)CCC=C(C)C)[C@@H]3CC[C@H]2C1=O,-0.197
14,CC(=O)OC[C@H]1O[C@@H](ON=C(C)CCN2CCCCc3nc(C)c(C)cc32)[C@H](OC(C)=O)[C@@H](OC(C)=O)[C@@H]1OC(C)=O,-0.0179
15,CC(=O)OC[C@H]1O[C@H](CCON=C(C)C)C=C[C@@H]1OC(C)=O,-0.152
16,CCCNC(=O)OC[C@H]1O[C@H](CCON=C[C@@H](NS(=O)(=O)c2ccc(C)cc2)[C@H](C)C=CCC(=O)OC)C=C[C@@H]1Oc1ccc(OC)cc1,-0.181
17,CCCC[C@H]1CN2[C@@H](CC[C@@H](C)[C@@H]2c2ccc(Br)cc2)C(=O)O1,-0.109
18,CCC1=NOC(CCC2CC(OC(=O)NCc3cccc4c3OCO4)CC3(CCCC(COC(=O)NCCc4ccc(Cl)cc4)O3)O2)C1 (stereo not given),-0.186
19,COc1ccc(O[C@H]2C=C[C@@H](C#Cc3ccccc3)O[C@@H]2CO)cc1,-0.248
20,CC(C)CON=C1[C@H]2CCn3c(=O)n(C)c(=O)n3[C@H]2[C@H](O)[C@@H]2O[C@H]12,-0.112
21,COC(=O)[C@@H]1CC[C@H](C)[C@@H](c2ccc(Br)cc2)N1C[C@@H](O)CN=[N+]=[N-],-0.0412
22,COC(=O)[C@H](C)NC(=O)CCC1CC(OC(=O)NCCc2ccc(F)cc2)CC2(CCCC(COC(=O)NCc3ccccc3)O2)O1 (stereo not given in full),-0.0898
23,O=C1C[C@H](c2ccccc2)[C@H](c2ccc(Br)cc2)O1,-0.224
24,COc1ccc(O[C@H]2C=C[C@@H](c3ccccc3)O[C@@H]2COC(=O)CCC(C)=NOC[C@@H](O)COCc2ccco2)cc1,-0.443
25,O=C1[C@H]2[C@H]3[C@H](O)[C@H](O)CC(=NOCc4ccccc4)[C@@H]3CC[C@H]2C(=O)N1c1cccc(Oc2ccccc2)c1,0.266
26,O=C1[C@H]2[C@H]3[C@H](O)[C@H](O)CC(=NOC[C@@H](O)COCc4ccco4)[C@@H]3CC[C@H]2C(=O)N1Cc1ccc2c(c1)OCO2,-0.172
27,CCOC(=O)[C@H](CC(C)C)NC(=O)CCC1CC(OC(=O)NCc2ccc3c(c2)OCO3)CC2(CCCC(COC(=O)NCc3ccccc3)O2)O1 (stereo not given in full),-0.124
28,O=C1C2=CC[C@H]3C(=O)N(C4CCCCC4)C(=O)[C@H]3[C@H]2[C@H](O)[C@@H]2O[C@H]12,-0.196
29,C=CCOCC1CN2[C@@H](CC[C@@H](C)[C@@H]2c2ccc(Br)cc2)C(=O)O1 (stereo not given in full),-0.296
30,CCOC(=O)[C@H](Cc1ccccc1)NC(=O)CCC1CC(OC(=O)NCc2ccc3c(c2)OCO3)CC2(CCCC(COC(=O)NCCOc3ccccc3)O2)O1 (stereo not given in full),-0.0446
